This is an account of results in article PMC12864922, “TDP-43 directly inhibits mRNA accumulation in neurites through modulation of mRNA stability”.

In all, about 9,900 sequences were measured (“r (bound/input frequency ratio)”: median about 0.7, highest 2% from about 6.5 on). The list comes from a sample in which the highest values are over-represented; it also holds similar and randomly drawn sequences.

B1: ENSMUSG00000043670.207|Diras1 (ssRNA)
RNA: GGGAGUUCUACAGUCCGACGAUCGCUUCGAUAUCCGCAUGCUAGGUGACUUAGAAUUCUGUGUUUAUGUGCCUGUGUGUGUGGAUGGGUGUGUGUCUGUCUUGGGAUGGGGUGUUCUUGCACCACUUUGUGUUCUUAGUGAGACCACAGUGUAAGUGGCCGUGUGUGUGUGUGGGGGGGGGCACCUAGACAUUGUGGUGUGUCUGUAUGGCUCUGUGUUUUCAGGGGUGGGUGACACAGGCCUGUCUGAUGAGCACCAGGUCUGUUCCAGGCUGUGGCAAGCUGGCUCCUGGCUCAGAAGUGACUCUUGCGGUCGCACUAGUGUGGAAUUCUCGGGUGUCAAGG
B2: ENSMUSG00000043670.210|Diras1 (ssRNA)
RNA: GGGAGUUCUACAGUCCGACGAUCGCUUCGAUAUCCGCAUGCUAGUUUAUGUGCCUGUGUGUGUGGAUGGGUGUGUGUCUGUCUUGGGAUGGGGUGUUCUUGCACCACUUUGUGUUCUUAGUGAGACCACAGUGUAAGUGGCCGUGUGUGUGUGUGGGGGGGGGCACCUAGACAUUGUGGUGUGUCUGUAUGGCUCUGUGUUUUCAGGGGUGGGUGACACAGGCCUGUCUGAUGAGCACCAGGUCUGUUCCAGGCUGUGGCAAGCUGGCUCCUGGCUCAGAAGUGACAAAGCUGCAGUACAGAGCUCUUGCGGUCGCACUAGUGUGGAAUUCUCGGGUGUCAAGG
B3: ENSMUSG00000043670.208|Diras1 (ssRNA)
RNA: GGGAGUUCUACAGUCCGACGAUCGCUUCGAUAUCCGCAUGCUAUUAGAAUUCUGUGUUUAUGUGCCUGUGUGUGUGGAUGGGUGUGUGUCUGUCUUGGGAUGGGGUGUUCUUGCACCACUUUGUGUUCUUAGUGAGACCACAGUGUAAGUGGCCGUGUGUGUGUGUGGGGGGGGGCACCUAGACAUUGUGGUGUGUCUGUAUGGCUCUGUGUUUUCAGGGGUGGGUGACACAGGCCUGUCUGAUGAGCACCAGGUCUGUUCCAGGCUGUGGCAAGCUGGCUCCUGGCUCAGAAGUGACAAAGCCUCUUGCGGUCGCACUAGUGUGGAAUUCUCGGGUGUCAAGG
B4: ENSMUSG00000043670.212|Diras1 (ssRNA)
RNA: GGGAGUUCUACAGUCCGACGAUCGCUUCGAUAUCCGCAUGCUAGUGUGUGUGGAUGGGUGUGUGUCUGUCUUGGGAUGGGGUGUUCUUGCACCACUUUGUGUUCUUAGUGAGACCACAGUGUAAGUGGCCGUGUGUGUGUGUGGGGGGGGGCACCUAGACAUUGUGGUGUGUCUGUAUGGCUCUGUGUUUUCAGGGGUGGGUGACACAGGCCUGUCUGAUGAGCACCAGGUCUGUUCCAGGCUGUGGCAAGCUGGCUCCUGGCUCAGAAGUGACAAAGCUGCAGUACAGAGGCCUCAGUGUGACUCUUGCGGUCGCACUAGUGUGGAAUUCUCGGGUGUCAAGG
B5: ENSMUSG00000043670.209|Diras1 (ssRNA)
RNA: GGGAGUUCUACAGUCCGACGAUCGCUUCGAUAUCCGCAUGCUAUUCUGUGUUUAUGUGCCUGUGUGUGUGGAUGGGUGUGUGUCUGUCUUGGGAUGGGGUGUUCUUGCACCACUUUGUGUUCUUAGUGAGACCACAGUGUAAGUGGCCGUGUGUGUGUGUGGGGGGGGGCACCUAGACAUUGUGGUGUGUCUGUAUGGCUCUGUGUUUUCAGGGGUGGGUGACACAGGCCUGUCUGAUGAGCACCAGGUCUGUUCCAGGCUGUGGCAAGCUGGCUCCUGGCUCAGAAGUGACAAAGCUGCAGUCUCUUGCGGUCGCACUAGUGUGGAAUUCUCGGGUGUCAAGG
B6: ENSMUSG00000043670.211|Diras1 (ssRNA)
RNA: GGGAGUUCUACAGUCCGACGAUCGCUUCGAUAUCCGCAUGCUAGUGCCUGUGUGUGUGGAUGGGUGUGUGUCUGUCUUGGGAUGGGGUGUUCUUGCACCACUUUGUGUUCUUAGUGAGACCACAGUGUAAGUGGCCGUGUGUGUGUGUGGGGGGGGGCACCUAGACAUUGUGGUGUGUCUGUAUGGCUCUGUGUUUUCAGGGGUGGGUGACACAGGCCUGUCUGAUGAGCACCAGGUCUGUUCCAGGCUGUGGCAAGCUGGCUCCUGGCUCAGAAGUGACAAAGCUGCAGUACAGAGGCCUCACUCUUGCGGUCGCACUAGUGUGGAAUUCUCGGGUGUCAAGG
B7: ENSMUSG00000043670.215|Diras1 (ssRNA)
RNA: GGGAGUUCUACAGUCCGACGAUCGCUUCGAUAUCCGCAUGCUAGUGUCUGUCUUGGGAUGGGGUGUUCUUGCACCACUUUGUGUUCUUAGUGAGACCACAGUGUAAGUGGCCGUGUGUGUGUGUGGGGGGGGGCACCUAGACAUUGUGGUGUGUCUGUAUGGCUCUGUGUUUUCAGGGGUGGGUGACACAGGCCUGUCUGAUGAGCACCAGGUCUGUUCCAGGCUGUGGCAAGCUGGCUCCUGGCUCAGAAGUGACAAAGCUGCAGUACAGAGGCCUCAGUGUGAGGUCAUCACCUCACAGUGCUCUUGCGGUCGCACUAGUGUGGAAUUCUCGGGUGUCAAGG
B8: ENSMUSG00000043670.198|Diras1 (ssRNA)
RNA: GGGAGUUCUACAGUCCGACGAUCGCUUCGAUAUCCGCAUGCUAGAGACUGUCCAGGAGACUUGAGUGGCUCCUGGGCCUGUGUCCCACCCAGAUGAGGGUGACUUAGAAUUCUGUGUUUAUGUGCCUGUGUGUGUGGAUGGGUGUGUGUCUGUCUUGGGAUGGGGUGUUCUUGCACCACUUUGUGUUCUUAGUGAGACCACAGUGUAAGUGGCCGUGUGUGUGUGUGGGGGGGGGCACCUAGACAUUGUGGUGUGUCUGUAUGGCUCUGUGUUUUCAGGGGUGGGUGACACAGGCCUGUCUGACUCUUGCGGUCGCACUAGUGUGGAAUUCUCGGGUGUCAAGG
B9: ENSMUSG00000043670.205|Diras1 (ssRNA)
RNA: GGGAGUUCUACAGUCCGACGAUCGCUUCGAUAUCCGCAUGCUACACCCAGAUGAGGGUGACUUAGAAUUCUGUGUUUAUGUGCCUGUGUGUGUGGAUGGGUGUGUGUCUGUCUUGGGAUGGGGUGUUCUUGCACCACUUUGUGUUCUUAGUGAGACCACAGUGUAAGUGGCCGUGUGUGUGUGUGGGGGGGGGCACCUAGACAUUGUGGUGUGUCUGUAUGGCUCUGUGUUUUCAGGGGUGGGUGACACAGGCCUGUCUGAUGAGCACCAGGUCUGUUCCAGGCUGUGGCAAGCUGGCUCCUGCUCUUGCGGUCGCACUAGUGUGGAAUUCUCGGGUGUCAAGG
B10: ENSMUSG00000043670.203|Diras1 (ssRNA)
RNA: GGGAGUUCUACAGUCCGACGAUCGCUUCGAUAUCCGCAUGCUAGGGCCUGUGUCCCACCCAGAUGAGGGUGACUUAGAAUUCUGUGUUUAUGUGCCUGUGUGUGUGGAUGGGUGUGUGUCUGUCUUGGGAUGGGGUGUUCUUGCACCACUUUGUGUUCUUAGUGAGACCACAGUGUAAGUGGCCGUGUGUGUGUGUGGGGGGGGGCACCUAGACAUUGUGGUGUGUCUGUAUGGCUCUGUGUUUUCAGGGGUGGGUGACACAGGCCUGUCUGAUGAGCACCAGGUCUGUUCCAGGCUGUGGCACUCUUGCGGUCGCACUAGUGUGGAAUUCUCGGGUGUCAAGG
B11: ENSMUSG00000043670.203|Diras1|6:10;40:44;54:63;69:76;109:113;142:154;178:183;186:190;195:199 (ssRNA)
RNA: GGGAGUUCUACAGUCCGACGAUCGCUUCGAUAUCCGCAUGCUAGGGCCACACACCCACCCAGAUGAGGGUGACUUAGAAUUCACACAUUAUGUGCCACACACACACGAUGGCACACACACUGUCUUGGGAUGGGGUGUUCUUGCACCACUUACACAUCUUAGUGAGACCACAGUGUAAGUGGCCCACACACACACACGGGGGGGGCACCUAGACAUUGUGCACACACUCAUACGCUCACACAUUUCAGGGGUGGGUGACACAGGCCUGUCUGAUGAGCACCAGGUCUGUUCCAGGCUGUGGCACUCUUGCGGUCGCACUAGUGUGGAAUUCUCGGGUGUCAAGG
B12: ENSMUSG00000031028.55|Tub (ssRNA)
RNA: GGGAGUUCUACAGUCCGACGAUCGCUUCGAUAUCCGCAUGCUAUGUGCCCCAAGGUCAACACACAUGCCCAGUCCUGGGUCAGUCCCCUGCUGCAGUGGUGUUAUCACACCGGAAAGCCUCUUCACCUGGAGGUACAGAGGGAGAGGAAGCACAAGCCUGGCUGCUGUGGCUCAGCCAUCCACUCAGCCUACGAGUCAGAGACAGUGGGUGUCCCGGGAAGCAGGGGUACAGUGAGUGUGUGUGUAUGUACAGGGCACUCAAGCUGUAUGUAGAAAAAGCUCUGGUGGUCAGCAGAAAGCACUCUCUUGCGGUCGCACUAGUGUGGAAUUCUCGGGUGUCAAGG
B13: ENSMUSG00000042529.483|Kcnj12 (ssRNA)
RNA: GGGAGUUCUACAGUCCGACGAUCGCUUCGAUAUCCGCAUGCUAUCUCUUUGAAUGCUACUGUGUUGAGAUGUGCGUCUCACUGGCCUCUGCCUGCCUCUCCCGCCUGCGGAGCACUUACACUUCCUGGGGCCCCUGCAGCUGGACCAUGUACAGGGCUCCCUGGGGCUUGUCCUCAGGGGCAGAGAAGGACAUGGUGGCAGCAGCACUGAGAACAGGAGCAUGGCCUCUCUCAGACCCCAGGGCAGUCAUUCAGUCUUUUCCAUGGACACUCCCCACCGCUCCACAUACUGCCUCCGCCUCAUCUCUUGCGGUCGCACUAGUGUGGAAUUCUCGGGUGUCAAGG

Chain of TDP-43 (Q13148 whole entry): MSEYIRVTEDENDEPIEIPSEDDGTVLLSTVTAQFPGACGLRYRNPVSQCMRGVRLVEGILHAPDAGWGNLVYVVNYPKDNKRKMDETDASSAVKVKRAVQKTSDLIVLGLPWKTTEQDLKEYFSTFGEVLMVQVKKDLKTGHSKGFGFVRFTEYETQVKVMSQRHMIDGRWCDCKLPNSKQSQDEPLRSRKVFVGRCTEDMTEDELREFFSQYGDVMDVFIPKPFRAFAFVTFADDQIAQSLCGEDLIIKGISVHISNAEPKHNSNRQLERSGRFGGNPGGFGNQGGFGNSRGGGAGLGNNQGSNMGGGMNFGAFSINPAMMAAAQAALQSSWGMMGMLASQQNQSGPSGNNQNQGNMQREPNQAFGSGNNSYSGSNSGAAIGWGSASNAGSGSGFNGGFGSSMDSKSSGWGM

The test concerns the target TDP-43 (Homo sapiens, UniProt Q13148 1-414). Nature of the test: RNA Bind-n-Seq with designed 260-mer pool; 25 mM Tris-HCl, 150 mM KCl, 3 mM MgCl2, BSA (printed 500 mg/mL), 20 units/mL SUPERase IN; pH not stated; 500 nM RNA pool, 1 h, 4 C; TDP-43 5, 50, 500 nM; high values mean tight binding. Particulars: protein: recombinant; tags: SBP (GST cleaved off with PreScission; pGEX-GST-SBP). The procedure, abridged: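 Streptavidin beads captured recombinant SBP-tagged TDP-43 at 5, 50 or 500 nM, and the beads were incubated for 1 h at 4 °C with 500 nM of an in vitro-transcribed pool of 260-nt 3′ UTR oligos in 25 mM Tris-HCl, 150 mM KCl, 3 mM MgCl2, BSA and SUPERase IN. After washing, bound RNA was eluted with biotin, reverse transcribed, PCR-amplified and sequenced. Binding is reported as R, the mapped-read-normalized abundance of each oligo in the bound sample divided by its abundance in the input. Two independent protein batches served as duplicates.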
Consider B1, for which the binding signal is 8.86 R (bound/input frequency ratio).
For B2 the value was 5.7 R (bound/input frequency ratio); for B3, 7.79 R (bound/input frequency ratio); for B4, 6.14 R (bound/input frequency ratio).
The result for B5 reads 5.23 R (bound/input frequency ratio); that for B6, 5.36 R (bound/input frequency ratio); that for B7, 3.25 R (bound/input frequency ratio).
For B8 the value was 4.93 R (bound/input frequency ratio); for B9, 7.36 R (bound/input frequency ratio); for B10, 7.32 R (bound/input frequency ratio).
For B11, the binding signal is 1.5 R (bound/input frequency ratio).
With B12, the binding signal was 0.773 R (bound/input frequency ratio).
For B13 the value was 0.21 R (bound/input frequency ratio).
